# A selection: hits, their analogues and other compounds. The true share with any hit is near 19%.
# SW480 rerep = inducers of DNA re-replication in SW480 colon cancer cells; AID 624297; SW480 DNA re-replication, Hoechst DNA content imaging, 48 h; Potency, µM (titrated, usually from 46.1 µM), for the others: at the highest dose re-replication activation, most hits filed as activators; 340,000 tested, 1.8% active; further: potency means the concentration at half of the fitted maximal effect; % of control where 0% means no effect; nearly all actives have a fitted effect of over 55% in size
#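 Cells (250 per well) received 23 nL compound or DMSO by pin tool and were kept 48 hr at 37 C, 5% CO2. Nuclei were then stained with Hoechst for 40 min and scanned for DNA content.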
# DT40 TDP1 CPT = DT40-hTDP1 cell growth loss with CPT; Potency, µM (doses to about 46.2 µM), for inactives: at the top dose activity change, negative = growth inhibition, usual class: inhibitors; 420,000 tested, 12% active; AID 686979; chicken DT40 Tdp1-/-;hTDP1 cells + 20 nM CPT, ATP luminescence, 48 h; further: potency means the concentration at half of the fitted maximal effect; on the % scale 0 is the no-effect control and ±100 the full control effect; nearly all actives have a fitted effect of over 55% in size
#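 Cell growth measured by CellTiter-Glo luminescence after a minimum 48 h, 37 C compound exposure with 20 nM CPT in Tdp1-knockout DT40 cells stably expressing hTDP1, seeded 400/well; qHTS titration format.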
# MCF10A rereplic = inducers of DNA re-replication in MCF 10A breast cells. MCF 10A DNA re-replication, Hoechst nuclear intensity, 48 h. AID 624296. Potency, µM (series often up to 46.1 µM), for the others: top-dose activity, positive = re-replication, usual class: activators. 350,000 tested, 2.9% active; further: potency means the concentration at half of the fitted maximal effect; % of control where 0% means no effect; nearly all actives have a fitted effect of over 50% in size
# IL1B secr inh = inhibitors of inflammasome signaling (IL-1 beta secretion); THP-1 LPS/ATP IL-1B secretion, AlphaLISA, 16 h; hits give low values; activity change, % at 57.5 µM; 360,000 tested, 4.7% active; AID 743279; in the data active means activity change below about -50%; inconclusive means mostly about -30% to -49%; further: on the % scale 0 is the no-effect control and ±100 the full control effect
#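 Secreted IL-1B measured by AlphaLISA bead assay after 16 h compound exposure of THP-1 cells; compounds (final up to 57.5 uM) added 1 h before LPS (250 ng/mL) and ATP (1.25 mM) stimulation; lower signal means less secretion.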
# DT40 TDP1 no CPT = qHTS for Inhibitors of human tyrosyl-DNA phosphodiesterase 1 (TDP1): qHTS in cells in absence of CPT | DT40 Tdp1-/- hTDP1 cells, no CPT, ATP luminescence, 48 h | Potency, µM (top dose mostly 46.2 µM), for inactives: at the highest dose activity change, negative = growth inhibition, hits mostly inhibitors | 420,000 tested, 15% active; further: potency means the concentration at half of the fitted maximal effect; on the % scale 0 is the no-effect control and ±100 the full control effect; nearly all actives have a fitted effect of over 55% in size
#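 No-CPT arm: Tdp1-/-;hTDP1 DT40 cells (400/well) plus compounds, incubated ≥48 hr at 37 °C. Readout CellTiter-Glo luminescence.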
# BCR signal inh = inhibitors of chronic active B-cell receptor signaling; ABC-DLBCL IkBa-CBG/CBR reporter, luminescence ratio, 4 h; 340,000 tested, 0.05% active; AID 493014; Potency, µM (doses to about 46.1 µM), for the others: at the top dose activity change, negative = inhibition, most hits filed as inhibitors; active means well fitted inhibition curve with a large enough effect in the signal ratio, with a control signal flat, not every such curve was filed as active; inconclusive means small, poorly fitted or top-dose-only effect, or effect the other way, or a change in a side signal; the % refers to the signal ratio;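 further: potency means the concentration at half of the fitted maximal effect; plate controls were basal doxycycline-induced cells for no effect and cells given 10 µM MG132 for full effect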
#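 TMD8 ABC-DLBCL cells carrying doxycycline-inducible green luciferase fused to IkappaBalpha plus unfused red luciferase were exposed to compounds (up to 46 uM) for 4 hrs at 37C. Activity came from the overlap-corrected green/red luminescence ratio.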
# Active calls of the source: *; ? = inconclusive; · = no result given; [ ] = remark or other dose. Unless noted, the call rests on the fitted dose curve; in most records, active means well fitted curve in the direction sought with a large enough effect; inconclusive means small, poorly fitted or top-dose-only effect, or another doubt; inactive means no such curve, though single readings can be large; an effect the other way counts as inactive or inconclusive.
SMILES,SW480 rerep,DT40 TDP1 CPT,MCF10A rereplic,IL1B secr inh,DT40 TDP1 no CPT,BCR signal inh
CCOC(=O)C1CCN(CC(C)(C)NS(=O)(=O)c2ccc(Cl)cc2)CC1,9.9%,-10.1%,14.6µM*,5.0,-26.9%,13.1%
CCN(C(=O)COC(=O)c1ccc(-n2c(C)ccc2C)cc1)c1c(N)n(Cc2ccccc2)c(=O)[nH]c1=O,14.5%,?,4.3%,?,-17.8%,·
O=C(CN1C2=NCCN2c2ccccc21)C12CC3CC(CC(C3)C1)C2,?,20.6µM*,5.0%,?,16.4µM*,?
COc1cc(C2Nc3cccc4cccc(c34)N2)ccc1O,-0.8%,?,0.7%,-82.8*,?,8.2%
COC(=O)c1ccccc1NC(=S)NC(=O)COc1ccccc1Cl,1.3%,3.2%,13.5%,0.0,-5.9%,7.4%
CCCCCCN1C[C@@H](O)[C@H](n2cc(COC(=O)c3ccccc3)nn2)C[C@@H]1c1ccc(C)cc1,·,20.6µM*,·,17.9,20.6µM*,·
CC(=O)Nc1cccc(Oc2ncnc3scc(-c4ccccc4)c23)c1,-5.9%,?,?,-53.3*,10.3µM*,?
CCC(C)CNC(=O)c1cccc(OC2CCN(CC(C)(C)C)CC2)c1 (stereo not given),-1.3%[1.84 µM],?,6.0%,-29.2,29.1µM*,·
O=[N+]([O-])c1ccc(Cl)c(-c2ccc(/C=N/n3cnnc3)o2)c1,-8.6%,2.7%,2.4%,-25.8,-19.7%,5.5%
CCOC(=O)c1c(NC(=O)CSc2nnc(C)s2)sc2c1CCC(C)C2 (stereo not given),0.7%,?,?,-9.8,20.6µM*,0.1%
COc1cccc(C(=O)NCC(c2ccc(N(C)C)cc2)N2CCCC2)c1OC (stereo not given),·,11.6µM*,·,·,?,·
CCN(CC)C(=O)[C@H]1CC(CC(=O)NCC23CC4CC(CC(C4)C2)C3)C(=O)N2CCc3c([nH]c4ccc(OC)cc34)[C@]12C (stereo not given in full),-0.2%,20.6µM*,?,-55.3*,13µM*,?
CN(N=O)c1ccc2c(c1)Cc1ccccc1-2,·,-27.6%,·,·,?,·
COc1ccccc1Nc1nc(-c2ccccc2Cl)c2cc(Br)ccc2n1,·,3.66µM*,·,·,2.31µM*,·
Cc1cccc(NC(=O)CN2C(=O)S/C(=C\c3cc(C)n(C)c3C)C2=O)c1,4.3%,-22.3%,?,-1.9,18.4µM*,?
COc1cc(OC)c(NC(=O)Cn2cnc3sc(C)c(S(=O)(=O)N4CCN(C)CC4)c3c2=O)cc1Cl,·,-14.3%,·,·,-11.6%,·
Cc1nn(-c2ccccc2)c2c1C(c1ccccc1)C(C#N)=C(N)O2 (stereo not given),1.4%,?,2.7%,12.8,?,?
COc1ccc(NC(=O)c2cccc(NC(=O)c3ccccc3)c2)cc1,-0.8%,-35.1%,5.6%,?,?,?
C=CCNC(=O)COc1ccc(S(=O)(=O)NC2CCCCC2)cc1,14.6µM*,?,10.3µM*,6.1,-21.8%,5.1%
O=[N+]([O-])c1ccccc1C(O)Cc1ccccn1 (stereo not given),3.3%,16.6%,-3.7%,-5.8,-3.7%,·
COC(=O)c1sc(N)c(C(=O)OC)c1CSc1nc2sc3c(c2c(=O)n1C)CCC3,2.0%,?,?,27.2,25.9µM*,19.9%
Cn1c(Cc2ccccc2)nnc1SCC(=O)N1CCN(c2ccccc2)CC1,11.4%,?,?,14.1,-23.2%,-0.1%
CN(C(=O)CSc1nc2ccc(NC(=O)CCc3ccccc3)cc2s1)c1ccccc1,·,18.4µM*,·,·,14.6µM*,·
Cc1ccc(NC(=O)CSc2nnc(-c3ccoc3C)n2CCCN(C)C)cc1Cl,-5.5%,-6.0%,10.6%,-60.8*,-11.2%,-8.2%
CC(C)C(=O)Nc1ccc2nc(SCCOc3ccccc3)sc2c1,·,-25.2%,·,·,-28.5%,·
SMILES,SW480 rerep,DT40 TDP1 CPT,MCF10A rereplic,IL1B secr inh,DT40 TDP1 no CPT,BCR signal inh
C[C@H]1CN([C@@H](C)CO)C(=O)CCCn2cc(nn2)CO[C@@H]1CN(C)C(=O)Nc1ccc2c(c1)OCCO2,·,6.1%,·,7.0,-5.2%,·
CC1Nc2ncnc(N3CCc4ccccc4C3)c2N(Cc2ccc(Cl)cc2)C1=O (stereo not given),?,?,20.0%,?,?,-12.1%
Cc1ccc(Sc2nc(-c3ccccc3)nnc2C(F)(F)F)cc1,?,20.6µM*,8.2µM*,0.0,20.6µM*,1.4%
C#CCOCCOCCOCCNc1nc(N2CCN(C(=O)CCCCCCCCCCNC(=O)[C@H](CCCCN)n3cc(C[C@@H](C)CC)nn3)CC2)nc(N2CCN(C(=O)CCCCCCCCCCNC(=O)[C@H](CCCCN)n3cc(C[C@@H](C)CC)nn3)CC2)n1,-7.6%[9.22 µM],8.2µM*,18.4µM*,-65.8*,9.2µM*,·
CC1(C2CC2)NC(=O)N(CC(=O)Nc2ccc(C(F)(F)F)cc2)C1=O (stereo not given),-0.3%,-12.0%,7.5%,-22.5,-1.0%,-1.1%
O=C(CNC(=O)Cn1ccc2ccccc2c1=O)NCCCN1CCN(c2cccc(Cl)c2)CC1,-7.2%,?,11.2%,?,25.9µM*,-1.2%
Cc1ccc(C(C)(C)C)c(OCCCn2ccnc2)c1,17.3%,1.1%,?,-26.1,?,-6.3%
C=C(C)COc1ccc(-c2[nH]ncc2-c2ccccc2)c(O)c1,2.7%,16.4µM*,?,?,20.6µM*,?
O=C(c1ccc(F)cc1)c1ccc(-c2ccc(F)cc2)nc1,-7.9%,-6.2%,9.7%,-18.6,4.1%,?
CCCOc1cccc(NC(=O)OC2CCN(C)CC2)c1,?,2.7%,?,-5.0,4.4%,2.7%
CCc1ccc(N2CC(C(=O)N3CCN(S(=O)(=O)c4cccc(F)c4)CC3)CC2=O)cc1 (stereo not given),·,?,·,-28.7,?,·

# Bioassay records as filed in PubChem BioAssay.
